Screening data: PubChem BioAssay, several laboratories
In the library only some 2.7% were active in any assay of this set; here they are far more common.
SENP7 inh = SENP7 protease inhibition | recombinant SENP7, Z-RLRGG-aminoluciferin luminescence, 40 min | inhibition, % at 5 µM | actives 1.5% (n = 330,000);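 active = inhibition above about 50% at the single test dose, limit read from the data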;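 also: plate controls were DMSO with enzyme for no effect and no enzyme buffer wells for full effect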
HSP90 refold inh = inhibitors of HSP90 luciferase refolding in rabbit reticulocyte lysate. inhibition, % at 5.6 µM. luciferase refolding luminescence, 3 h. actives 0.91% (n = 290,000);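 active = inhibition above the screen-wide mean plus 3 SD, computed separately per campaign, cut at about 16% in these data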;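 also: 0% = DMSO wells and 100% = 60 µM geldanamycin wells; inhibitors lower the luminescence because luciferase stays unfolded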
SENP8 block-1 = blocks human SENP8 cleavage of Nedd8 substrate; actives 0.64% (n = 360,000); inhibition, % at 20 µM; recombinant SENP8, Nedd8 substrate fluorescence; in the data active = inhibition mostly above about 40%, no sharp cut-off; inactive = mostly below about 27%
Target sequence (Q96LD8 whole entry, looked up): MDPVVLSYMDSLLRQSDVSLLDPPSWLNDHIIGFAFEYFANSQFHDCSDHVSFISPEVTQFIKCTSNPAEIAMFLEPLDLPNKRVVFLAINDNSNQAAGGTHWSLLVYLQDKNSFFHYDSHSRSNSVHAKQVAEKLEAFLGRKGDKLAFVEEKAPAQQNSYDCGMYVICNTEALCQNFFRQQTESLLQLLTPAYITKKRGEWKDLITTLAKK
SENP8 block-2 = inhibitors of human SENP8 protease. Q96LD8. purified SENP8, Z-RLRGG-aminoluciferin cleavage, luminescence. inhibition, % at 10 µM. actives 1.2% (n = 330,000); in the data active = inhibition above about 50%
SENP6 block = inhibitors of human SENP6 protease. Recombinant SENP6 catalytic domain, aminoluciferin luminescence. actives 1.8% (n = 330,000). inhibition, % at 10 µM. Q9GZR1. AID 2599;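 active = inhibition above about 50% at the single tested dose, limit read from the data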;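 also: plate controls were DMSO wells with enzyme for no effect and DMSO wells lacking enzyme for full effect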
SENP8 confirm = human SENP8 inhibition, confirmed; shares compounds with SENP7 inh; Recombinant SENP8, Z-RLRGG-aminoluciferin luminescence, 60 min; inhibition, % at 12.5 µM; actives 40% (n = 6,200); AID 488912;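 active = mean inhibition across replicates above about 50%, limit read from the data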
SENP6 confirm = confirmation of human SENP6 protease inhibitors. AID 488915. inhibition, % at 12.5 µM. recombinant SENP6, Z-RLRGG-aminoluciferin luminescence. shares compounds with SENP7 inh. actives 58% (n = 6,200)
SENP7 conf = human SENP7 inhibition, confirmed; actives 69% (n = 6,200); shares compounds with SENP7 inh; recombinant SENP7, Z-RLRGG-aminoluciferin luminescence, 40 min; AID 488917; inhibition, % at 12.5 µM
Casp3 select = inhibits human caspase-3 in SENP selectivity test. shares compounds with SENP7 inh. purified caspase-3, Z-DEVD-aminoluciferin luminescence, 60 min. inhibition, % at 12.5 µM. actives 60% (n = 6,200);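 active = mean inhibition above about 50%, limit read from the data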;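 also: plate controls were enzyme with DMSO for no effect and wells without caspase-3 for full effect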
Target sequence (P42574 28-227 limits assumed): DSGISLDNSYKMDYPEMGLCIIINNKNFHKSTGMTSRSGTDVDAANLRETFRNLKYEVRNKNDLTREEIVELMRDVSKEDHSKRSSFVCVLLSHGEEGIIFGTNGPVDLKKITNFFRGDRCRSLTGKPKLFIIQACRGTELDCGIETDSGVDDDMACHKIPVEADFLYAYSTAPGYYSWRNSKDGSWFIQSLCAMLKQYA
Luc interf = interferes with luciferase luminescence in SENP counter-screen | Pre-incubated SENP8/Z-RLRGG-aminoluciferin, luciferase luminescence interference | shares compounds with SENP7 inh | inhibition, % at 12.5 µM | actives 39% (n = 6,200);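 active = mean inhibition above about 50% when retested at one dose, limit read from the data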;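 also: plate controls were DMSO wells with completed reaction for no effect and substrate without enzyme for full effect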
Starred values were filed as active, the others as inactive.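 The calls were made as follows, unless noted: active = mean inhibition above about 50% in the one-dose retest (limit read from the data); inactive = the rest.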

Screening Cc1ccsc1C(=O)Nc1ccc(OCc2ccccc2)cc1 returned SENP7 inh 98*, HSP90 refold inh 5, SENP8 block-1 19, SENP8 block-2 88*, SENP6 block 91*, SENP8 confirm 1, SENP6 confirm 84*, SENP7 conf 101*, Casp3 select 95* and Luc interf 4.
For CC(=O)c1cccc(NC(=O)c2ccc3c(c2)OCO3)c1 the results were SENP7 inh 17, HSP90 refold inh 0, SENP8 block-1 17, SENP8 block-2 -15 and SENP6 block 12.
For Cc1ccc(OCC(=O)Nc2ccc3c(c2)nc(CCN2CCCCC2)n3C)cc1 the results were SENP7 inh -6, HSP90 refold inh 0, SENP8 block-1 3, SENP8 block-2 0 and SENP6 block 7.
C[C@@H](O)Cc1cn(CC(=O)NCCCCCCCCCCC(=O)N2CCNCC2)nn1 was read as SENP7 inh -3, SENP8 block-1 11, SENP8 block-2 2 and SENP6 block -4.
CCCN1C(=O)c2ccc(C(=O)Nc3cc(C)ccc3O)cc2C1=O was read as SENP7 inh 97*, HSP90 refold inh 13, SENP8 block-1 12, SENP8 block-2 51*, SENP6 block -25, SENP8 confirm -22, SENP6 confirm 20, SENP7 conf 52*, Casp3 select 50* and Luc interf 1.
`Cc1cccc(OCCN2CCOCC2)c1C` gave SENP7 inh 0, HSP90 refold inh -3, SENP8 block-1 9, SENP8 block-2 -2 and SENP6 block 2.
Cc1cc(-c2nc(-c3ccncc3)no2)ccc1[N+](=O)[O-] was read as SENP7 inh 61*, HSP90 refold inh -1, SENP8 block-1 13, SENP8 block-2 54*, SENP6 block 60*, SENP8 confirm 9, SENP6 confirm 9, SENP7 conf 16, Casp3 select 12 and Luc interf 11.
For COC(=O)c1ccc(NC(=O)c2c(Br)cnn2C)cc1 the results were SENP7 inh 9, HSP90 refold inh -2, SENP8 block-1 30, SENP8 block-2 5 and SENP6 block 23.
For CCn1ccc(C(=O)Nc2ccc(N(C)C(C)=O)cc2)n1 the results were SENP7 inh -2, HSP90 refold inh -2, SENP8 block-1 28, SENP8 block-2 -6 and SENP6 block 8.
CC(=O)Nc1ccc2oc(-c3cc(F)c(F)cc3Cl)nc2c1 was read as SENP7 inh 67*, HSP90 refold inh -1, SENP8 block-1 -291, SENP8 block-2 40, SENP6 block -5, SENP8 confirm 21, SENP6 confirm 21, SENP7 conf 10, Casp3 select 39 and Luc interf 25.
`CCOC(=O)[C@]12CCC=C1N(Cc1ccco1)C(=O)[C@H](CC(=O)N1CCC(c3ccccc3)CC1)C2` gave SENP8 block-1 6.
For CCCCOC(=O)C1=C(C)NC(=O)NC1c1cc2c(cc1Br)OCO2 (configuration not stated) the results were SENP7 inh -3, HSP90 refold inh 0, SENP8 block-1 5, SENP8 block-2 5 and SENP6 block 12.
`CC(/C=N/NC(=O)c1ccccc1F)=C\c1ccccc1` gave SENP7 inh 43, HSP90 refold inh 0, SENP8 block-1 2, SENP8 block-2 28, SENP6 block 58*, SENP8 confirm 48, SENP6 confirm 41, SENP7 conf 70*, Casp3 select 52* and Luc interf 54*.
`O=C(COc1ccccc1Cl)Nc1ccc(Cl)cn1` gave SENP7 inh 48, HSP90 refold inh -1, SENP8 block-1 4, SENP8 block-2 38, SENP6 block 74*, SENP8 confirm 24, SENP6 confirm 61*, SENP7 conf 86*, Casp3 select 60* and Luc interf 6.
For Cc1ccc2cc(C(c3nnnn3CC3CCCO3)N3CCc4ccccc4C3)c(=O)[nH]c2c1 (configuration not stated) the results were SENP7 inh 86*, HSP90 refold inh 7, SENP8 block-1 -50, SENP8 block-2 74*, SENP6 block 7, SENP8 confirm 7, SENP6 confirm 10, SENP7 conf 0, Casp3 select -3 and Luc interf -3.
Screening c1ccc(-c2noc(-c3ccc4ccccc4c3)n2)cc1 returned SENP7 inh 98*, HSP90 refold inh 13, SENP8 block-1 -25, SENP8 block-2 90*, SENP6 block 92*, SENP8 confirm 12, SENP6 confirm 9, SENP7 conf 2, Casp3 select 43 and Luc interf 4.
Cc1ccc(SCc2cn3c(C)csc3n2)cc1 was read as SENP7 inh 85*, HSP90 refold inh 12, SENP8 block-1 9, SENP8 block-2 75*, SENP6 block 84*, SENP8 confirm 80*, SENP6 confirm 80*, SENP7 conf 96*, Casp3 select 86* and Luc interf 86*.
For COc1cc(N/N=C/c2ccc(N(C)C)cc2)ncn1 the results were SENP7 inh 97*, HSP90 refold inh 16, SENP8 block-1 -389, SENP8 block-2 93*, SENP6 block 96*, SENP8 confirm 70*, SENP6 confirm 81*, SENP7 conf 94*, Casp3 select 78* and Luc interf 23.
Screening Cc1cc(C(=O)Nc2ccccc2)oc1C returned SENP7 inh 49, HSP90 refold inh 5, SENP8 block-1 25, SENP8 block-2 42, SENP6 block 64*, SENP8 confirm 58*, SENP6 confirm 55*, SENP7 conf 87*, Casp3 select 83* and Luc interf 61*.
`O=C(NCc1cccnc1)c1cccnc1-c1nc2ccccc2s1` gave SENP7 inh 12, HSP90 refold inh 7, SENP8 block-1 -56, SENP8 block-2 0 and SENP6 block -5.
Cc1ccc(C(=O)NCCCn2ccnc2)o1 was read as SENP7 inh 2, HSP90 refold inh 4, SENP8 block-1 18, SENP8 block-2 -4 and SENP6 block -11.
